High-throughput results deposited in PubChem BioAssay by several laboratories.
Compounds with a hit are over-represented: about 1.1% of the library has one in this group of screens.
A3G deaminase: APOBEC3G DNA deaminase inhibitors, primary screen, biochemical, fluorescence, single-stranded DNA substrate, uHTS | 330,000 tested, 0.28% active | recombinant A3G, ssDNA deamination FAM/TAMRA fluorescence | DNA dC->dU-editing enzyme APOBEC-3G (Homo sapiens), Q9HC16 | inhibition, % at 20 µM;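 active = inhibition of at least 40% at 20 µM, with no more than 30% in the related APOBEC3A deaminase screen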;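 note: plate controls were DMSO wells with A3G for no effect and wells lacking A3G enzyme for full effect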
Target sequence (Q9HC16 whole entry, looked up): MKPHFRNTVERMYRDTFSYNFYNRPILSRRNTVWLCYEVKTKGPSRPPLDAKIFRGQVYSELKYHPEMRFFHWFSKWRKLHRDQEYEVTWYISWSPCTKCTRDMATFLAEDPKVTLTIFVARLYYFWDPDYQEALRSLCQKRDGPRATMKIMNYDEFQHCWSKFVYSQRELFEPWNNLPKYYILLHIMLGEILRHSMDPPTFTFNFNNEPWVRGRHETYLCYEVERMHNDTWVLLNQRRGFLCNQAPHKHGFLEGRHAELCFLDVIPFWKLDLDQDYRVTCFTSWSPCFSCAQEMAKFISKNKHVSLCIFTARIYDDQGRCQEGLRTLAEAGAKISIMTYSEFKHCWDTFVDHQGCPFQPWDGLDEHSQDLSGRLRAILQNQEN
A3A deaminase: APOBEC3A ssDNA deaminase inhibitors, primary screen, selectivity assay for APOBEC3G inhibitor project, biochemical, FAM/TAMRA oligo cleavage fluorescence | DNA dC->dU-editing enzyme APOBEC-3A (Homo sapiens), P31941 | recombinant A3A, FAM/TAMRA ssDNA deamination fluorescence | inhibition, % at 20 µM | 330,000 tested, 0.41% active | AID 493011, 2011;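 active = at least 40% inhibition at 20 µM here, with at most 30% in a related deaminase screen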;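 note: plate controls were A3A with DMSO for no effect and wells lacking A3A enzyme for full effect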
Target sequence (P31941 whole entry, looked up): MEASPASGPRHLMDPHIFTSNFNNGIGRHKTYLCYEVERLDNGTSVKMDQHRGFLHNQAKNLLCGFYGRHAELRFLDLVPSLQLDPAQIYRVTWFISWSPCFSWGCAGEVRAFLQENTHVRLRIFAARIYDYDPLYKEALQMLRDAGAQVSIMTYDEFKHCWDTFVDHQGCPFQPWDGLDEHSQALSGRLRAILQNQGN
A1 inh: caspase 3/7 activation in MEF A1-2A-BIM cells, primary screen, A1 inhibitor project, cell-based, luminescence, HTS. Caspase-Glo 3/7 luminescence, 3 h; percent of clofoctol response, vehicle zero. caspase activation, % (concentration not given with the values). 330,000 tested, 0.066% active. AID 2462, 2010;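 active = over half of replicate activation scores above 10%, or exactly half above 10 with the replicate mean above 10; inconclusive = replicate mean below 10 yet half the replicates above 10; inactive = over half of replicates below 10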
MIN6 prolif: inducers of MIN6 beta-cell proliferation, primary screen, ATP luminescence, uHTS. MIN6 cells proliferation, ATPlite luminescence, 48 h; cells starved in 0.2% serum; 100% = growth in 10% serum. proliferation, % at 10 µM. 330,000 tested, 0.29% active. AID 2380, 2010;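 active = compounds whose signal lies at least 3.5 SD above the mean of all wells on their plate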;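 note: 0% = DMSO-treated cells in low-serum medium and 100% = 10% serum control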
APOBEC3A confirm: APOBEC3A deaminase inhibitors, retest, confirmation, selectivity assay for APOBEC3G inhibitor project, biochemical, single concentration, fluorescence readout; shares compounds with A3A deaminase; recombinant A3A, ssDNA deaminase UDG fluorescence assay; 1,400 tested, 63% active; inhibition, % at 20 µM;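 active = inhibition reaching a set limit, 80% of the first screen's cutoff, at 20 µM in any replicate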;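 note: plate controls were DMSO wells with A3A for no effect and wells lacking A3A enzyme for full effect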
UDG ctr A3A: E. coli UDG inhibitors, confirmation, counter-screen for APOBEC3A inhibitor project, biochemical, single concentration, fluorescence, FAM/TAMRA oligo; 1,000 tested, under 10 active; shares compounds with A3A deaminase; inhibition, % at 20 µM; UDG counterscreen, FAM/TAMRA uracil oligo fluorescence; call rule not given here
* marks the source's active call; other numbers are inactive results; u = inconclusive; x = no result given.

SMILES	A3G deaminase	A3A deaminase	A1 inh	MIN6 prolif	APOBEC3A confirm	UDG ctr A3A
CCOc1ccc(CCNC(=O)COc2cc(=O)n(C)c3ccccc23)cc1OCC	-6.8	-3.2	-0.1	-0.4	x	x
COc1ccc(N(CC(=O)N2CCc3ccccc3C2)S(C)(=O)=O)cc1Cl	6.1	47.2*	0.3	-0.7	12.5	x
S=c1[nH]nc(-c2ccco2)n1/N=C/c1ccc(Cl)cc1	x	x	-0.4	x	x	x
COc1ccccc1NS(=O)(=O)c1cccc(NC(=O)c2ccc3ccccc3n2)c1	-0.1	1.1	-0.7	-2.2	x	x
CSc1nc(N2CCOCC2)nc2ccc(C)cc12	3.5	2.0	0.2	1.6	x	x
CCC1Sc2ccc(S(=O)(=O)CCC(=O)N3CCc4ccccc43)cc2NC1=O (stereo not drawn)	-3.6	66.4*	0.5	-2.4	17.1	6.8
COCCN1Cc2cccc(C(=O)NCc3ccccc3OC)c2C1=O	-0.8	95.8*	0.0	-0.2	-0.7	-3.6
CCCOc1ccccc1C(=O)Nc1ccc(S(=O)(=O)N2CCN(C)CC2)cc1	-7.4	-2.5	-0.1	0.5	x	x
CC(NC(=O)CSc1nnc(CC(=O)Nc2ccc(Cl)c(Cl)c2)n1C)c1ccccc1 (stereo not drawn)	14.7	46.9*	1.5	1.0	47.9*	x
COc1cccc(NC(=O)CN(C)C(=O)c2cccc(S(=O)(=O)Nc3ccc(C)cc3)c2)c1	-5.7	-4.2	0.2	-3.3	x	x
CCCCCCCn1ccc(=N)cc1	18.9	74.3*	-1.5	-3.9	74.3*	-1.0
Cc1ccc(C2=NN(CC(=O)NCCC(C)C)C(=O)CC2)cc1	-5.3	-5.5	0.2	1.9	x	x
C[n+]1cccc(/C=N/NC(=O)CC23CC4CC(CC(C4)C2)C3)c1	16.4	44.7*	-0.8	2.9	67.2*	0.5
NS(=O)(=O)c1ccc(CCNC(=O)c2ccc3c(=O)n4c(nc3c2)CCCCC4)cc1	-8.3	6.5	0.4	-2.0	x	x
CSc1cccc(N2CC(C(=O)Nc3cccc(S(=O)(=O)N4CCCC4)c3)CC2=O)c1 (stereo not drawn)	14.9	56.4*	2.3	-0.8	13.7	x
Cn1c(=O)n(C)c2cc(S(=O)(=O)NCC(=O)O)ccc21	-5.2	-2.5	1.4	-2.6	x	x
CCCCn1c(N)c(N(CC(C)C)C(=O)COC(=O)c2ccccc2NCCO)c(=O)[nH]c1=O	8.0	41.5*	-0.2	-0.8	16.7	x
CC[C@H](C)C(N)c1cn(C(CCCN=C(N)N)C(=O)N2CCNCC2)nn1 (stereo partly drawn)	-4.3	-1.3	-0.6	2.7	x	x
CCOc1ccc2oc(C(=O)NNC(=O)c3csc(N4CCOCC4)n3)c(C)c2c1	-6.8	-2.3	-0.9	3.7	x	x
COC(=O)C1=C(C)N(Cc2ccccc2)C(=NCCc2cccnc2)N[C@H]1c1ccccc1	27.4	79.6*	0.2	-6.0	73.9*	-3.2
CN(C)CCN(Cc1ccccc1)C(=O)[C@H](Cc1ccccc1)N1C(=O)c2ccccc2C1=O	1.6	42.4*	-0.7	0.0	23.6	x
CC(c1ccccc1)C1OCC(C[N+]2(C)CCCCC2)O1 (stereo not drawn)	15.0	68.3*	0.1	-0.7	65.7*	0.3
COC(=O)C1=C(C)N(Cc2ccccc2)C(=NCCc2cccnc2)N[C@H]1c1ccc(Br)cc1	11.9	44.9*	0.7	-5.7	54.3*	2.1
C[n+]1ccccc1Nc1cc([N+](=O)[O-])ccc1N	18.9	63.4*	1.3	3.4	70.2*	-0.8
COc1ccccc1CCC(=O)NNC(=O)c1ccc(Br)cc1	-4.6	0.1	u	0.8	x	x
SMILES	A3G deaminase	A3A deaminase	A1 inh	MIN6 prolif	APOBEC3A confirm	UDG ctr A3A
CCOc1ccccc1/C=C/C(=O)N1CCN(C(=O)c2ccco2)CC1	-5.1	-3.6	-0.8	-3.1	x	x
COC(=O)C1=C(C)N(Cc2ccccc2)C(=NCc2ccc3c(c2)OCO3)N[C@H]1c1ccccc1	0.5	30.9	-1.2	-5.6	x	x
Cc1cc(=O)c2c([nH]1)c(C)cc1[nH]c(C)c(C)c12	-3.6	-3.6	0.0	-2.6	x	x
CCCN(CC(=O)Nc1cc(Cl)ccc1Cl)C(=O)/C=C/c1ccco1	-3.0	77.4*	-0.2	0.5	0.6	-1.6
COC(C)c1oc2c(C)c3oc(=O)cc(C)c3cc2c1C (stereo not drawn)	9.1	2.8	-0.9	7.2	x	x
CCOc1cc(N2CCOCC2)c(OCC)cc1NS(=O)(=O)c1cc(NC(C)=O)ccc1OC	5.8	46.3*	0.1	0.3	19.7*	-3.4
Cc1ccc(Cn2ncc(Cl)c(Cl)c2=O)cc1	-5.2	-2.4	-0.9	-4.5	x	x
CN(C)/C=C/C(=C\C(=O)C(F)(F)F)Nc1ccc(C(F)(F)F)cc1	-6.4	-2.4	0.0	-3.1	x	x
CCN(c1ccccc1)S(=O)(=O)c1cc(C(=O)OC(C)C(=O)Nc2ccc3c(c2)OCCO3)ccc1C (stereo not drawn)	12.7	50.2*	1.2	-5.9	36.6*	0.7
CCSCCNC(=O)c1cc(-n2cnnc2)ccc1Cl	25.3	60.2*	0.2	2.4	60.5*	2.0
Cc1cccc(/C(N)=N/OC(=O)CCCc2ccccc2)c1	2.7	1.2	-0.3	-2.9	x	x
COc1ccc(C(=O)NC(=S)Nc2ccc(N3CCOCC3)cc2)cc1Cl	-2.6	-1.4	1.0	-3.8	x	x
Cc1ccc(S(=O)(=O)N2CC(O)CC2C(=O)OCC(=O)Nc2ccc([N+](=O)[O-])cc2C(F)(F)F)cc1C (stereo not drawn)	-6.1	6.3	-0.5	-0.4	x	x
CCN1/C(=C/c2ccc3cccc(C)c3[n+]2CC)Sc2ccccc21	23.6	69.9*	-0.3	-5.6	85.5*	5.0
O=C(Nc1ccc(Oc2ccccc2)nc1)C1CCCCN1Cc1ccc(O)cc1 (stereo not drawn)	-5.6	-4.7	0.5	2.7	x	x
Cc1ccc(-c2nn3c(C)nnc3s2)cc1NC(=O)c1ccc(-c2cccc(Cl)c2)o1	9.1	4.5	x	-3.5	x	x
CCN(CC)C(=O)c1cc2c(=O)n3cccc(C)c3nc2s1	-7.8	-4.7	-1.8	-1.3	x	x
O=C(NCCc1ccccc1)c1cccc2c1C(=O)N(C1CCCCC1)C2	-0.9	-1.9	-0.2	-4.7	x	x
CC[n+]1ccc(/C=C2\Sc3ccccc3N2CCCS(=O)(=O)[O-])c2ccccc21	23.6	82.8*	0.2	1.7	92.4*	3.7
O=C(NCCc1ccccc1)c1ccc2c(c1)OCCCO2	5.6	41.6*	-8.4	-3.9	51.0*	1.7
Cc1c2ccccc2cc[n+]1CCCS(=O)(=O)[O-]	-2.2	1.1	-0.7	-2.5	x	x
Cn1cccc2[nH]c(=O)nc1-2	10.6	77.6*	0.7	-0.9	20.4	x
N#Cc1cccc(NC(=O)Cn2c3[n+](c4ccc(C(F)(F)F)cc42)CCCCC3)c1	28.3	41.7*	0.2	0.0	59.8*	-2.6
